This note sets out measurements from PubChem BioAssay (NCATS).

Where “and” joins values, the source holds several entries; their conditions need not be identical. Equal entries are not always repeated. Records with an inconclusive call do not appear. A number with no mark means an inactive call. Calls of active or inactive are those of the source. Calls follow the shape of the dose curve; as a rule, active = well fitted curve in the direction sought with a large enough effect in the repeat runs; inconclusive = weak or mixed curves; inactive = no such curve, though single readings can be large; an effect the other way counts as inactive or inconclusive.

Sequence of Cytochrome P450 2D6 (Homo sapiens) (P10635 whole entry, looked up): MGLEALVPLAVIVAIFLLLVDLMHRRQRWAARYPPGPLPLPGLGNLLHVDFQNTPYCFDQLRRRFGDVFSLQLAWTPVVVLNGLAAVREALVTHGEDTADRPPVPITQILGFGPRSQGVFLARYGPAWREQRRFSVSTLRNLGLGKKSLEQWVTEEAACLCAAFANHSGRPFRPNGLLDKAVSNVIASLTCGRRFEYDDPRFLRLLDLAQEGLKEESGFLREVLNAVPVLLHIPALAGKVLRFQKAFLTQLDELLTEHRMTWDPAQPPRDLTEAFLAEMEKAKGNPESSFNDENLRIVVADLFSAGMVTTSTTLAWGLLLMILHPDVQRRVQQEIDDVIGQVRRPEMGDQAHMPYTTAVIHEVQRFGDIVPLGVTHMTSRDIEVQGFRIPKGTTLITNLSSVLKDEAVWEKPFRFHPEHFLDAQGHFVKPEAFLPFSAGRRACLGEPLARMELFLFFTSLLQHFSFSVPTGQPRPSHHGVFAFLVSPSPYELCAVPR

For the first assay, the target named is Cytochrome P450 2D6 (Homo sapiens) (UniProt P10635). The experiment in a line: Cytochrome P450 family 2 subfamily D member 6 (CYP2D6) small molecule antagonists: luciferase biochemical (cell-free) qHTS assay (AID 1645840). Also: nearly all actives have a fitted effect of over 55% in size. Also: potency is read from the fitted curve at half-maximal effect. As to activity change, negative = inhibition: % is scaled to controls: 0 for no effect and ±100 for the full control effect. The note with it: P450-Glo CYP2D6 enzyme, luciferin luminescence, 1 h; series mostly up to 57.4 µM; activity change, negative = inhibition: at the top concentration. The gist of the method:
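P450-Glo luminescent screen: recombinant CYP2D6 enzyme–proluciferin substrate mix preincubated with compound 10 min at room temperature, then NADPH regeneration added for 1 h at room temperature. Detection reagent added for 20 min; luciferin light read as relative luminescence units.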
A general note: Quantitative high-throughput screening tests each substance at several concentrations.
Take `O=C(O)CN(CCOCCOCCN(CC(=O)O)CC(=O)O)CC(=O)O`: the activity change, negative = inhibition was 2.42% [at 0.91 µM].

As for `CCOC(=O)c1cnc2c(cnn2CC)c1NN=C(C)C`, the “activity change, negative = inhibition” value is 3.59%.

For the compound `N[C@@H](COP(=O)(O)O)C(=O)O`, the “activity change, negative = inhibition” value is 8.14% [at 23.9 µM].

In the case of `CC(C)(C)NCC(O)c1cc(O)cc(O)c1` (stereo not drawn), the “activity change, negative = inhibition” value is -20.5%.

Turning to `CC(=O)Nc1nnc(S(N)(=O)=O)s1`, the “activity change, negative = inhibition” value was 13.9%.

In the case of `Brc1c(NC2=NCCN2)ccc2nccnc12`, the Potency is 21.9 µM (active).

In the case of `OC(CCN1CCCCC1)(c1ccccc1)C1CCCCC1` (stereo not drawn), the Potency was 1.74 µM (active).

On to `NC(Cc1ccc(Cl)cc1)C(=O)O` (stereo not drawn), for which the activity change, negative = inhibition is 5.71% [at 0.91 µM].

As for `OCCN1CCN(CCCN2c3ccccc3C=Cc3ccccc32)CC1`, the Potency was 13.8 µM (active).

On to `C[C@]12CCC(=O)C=C1CC[C@@H]1[C@@H]2CC[C@@]2(C)[C@H]1CC[C@]2(O)C(=O)CO`, for which the “activity change, negative = inhibition” value was 5.17%.

On to `CC(C(=O)O)c1ccc(CC2CCCC2=O)cc1` (stereo not drawn), for which the “activity change, negative = inhibition” value was 6.76%.

Regarding `COC(=O)[C@@H](N)Cc1ccc(O)c(O)c1`, the “activity change, negative = inhibition” value was -24.3%.

On to `c1cc(CN2CCCCC2)cc(OCCCNc2nc3ccccc3s2)c1`, for which the Potency was 1.74 µM (active).

On to `COc1ccc2c(c1OC)C(=O)O[C@@H]2[C@H]1c2c(cc3c(c2OC)OCO3)CCN1C`, for which the Potency was 4.9 µM (active).

Take `Cc1nc2sccn2c(=O)c1CCN1CCC(=C(c2ccc(F)cc2)c2ccc(F)cc2)CC1`: the Potency is 3.09 µM (active).

With `Cc1scc2c1N(C(=O)CN1CCN(C)CC1)c1ccccc1NC2=O`, the “activity change, negative = inhibition” value is 3.59%.

For `CC(=O)OCC1=C(C(=O)O)N2C(=O)[C@@H](NC(=O)Cc3cccs3)[C@H]2SC1`, the “activity change, negative = inhibition” value was -11.2%.

Regarding `CN(C)[C@@H]1C(=O)C(C(N)=O)=C(O)[C@@]2(O)C(=O)C3=C(O)c4c(O)ccc(Cl)c4[C@@H](O)[C@H]3C[C@@H]12`, the “activity change, negative = inhibition” value was 8.31%.

For `O=C(O)CN(CCN(CC(=O)O)CC(=O)O)CCN(CC(=O)O)CC(=O)O`, the “activity change, negative = inhibition” value is 17.5% [at 23.9 µM].

In the case of `NC(=Nc1ccccc1)Nc1ccccc1`, the Potency is 461 nM (active) and 1.55 µM (active).

As to `CCc1cccc(N(C)C(N)=Nc2cccc3ccccc23)c1`, the Potency was 0.11 µM (active).

Take `CC1=NS(=O)(=O)c2cc(Cl)ccc2N1`: the “activity change, negative = inhibition” value is -4.92%.

With `CN(C)C(=O)Oc1cccc([N+](C)(C)C)c1`, the “activity change, negative = inhibition” value was -1.88%.

Regarding `NC(=O)c1ncn([C@@H]2O[C@H](CO)[C@@H](O)[C@H]2O)c1O`, the “activity change, negative = inhibition” value was 5.11%.

Regarding `CCCOc1ccccc1-c1nc2n[nH]nc2c(=O)[nH]1`, the “activity change, negative = inhibition” value was 5.07%.

In the case of `C[N+](C)(C)CCOC(N)=O`, the “activity change, negative = inhibition” value was 5.27%.

Turning to `CN1CCN(CC(=O)N2c3ccccc3C(=O)Nc3cccnc32)CC1`, the activity change, negative = inhibition is 3.24% [at 4.83 µM].

`NCCCNCCSP(=O)(O)O`: the activity change, negative = inhibition is -0.206% [at 11.5 µM].

Consider `CN1CCN(C2=Nc3ccccc3Oc3ccc(Cl)cc32)CC1`, for which the Potency was 3.89 µM (active).

For the compound `CCO/C([O-])=N/c1c[n+](N2CCOCC2)no1`, the “activity change, negative = inhibition” value is 6.22%.

The target in the next assay is Cytochrome P450 3A4 (Homo sapiens) (UniProt P08684). The experiment in a line: Cytochrome P450 family 3 subfamily A member 4 (CYP3A4) small molecule antagonists: luciferase qHTS assay (AID 1645841). Also: nearly all actives have a fitted effect of over 45% in size. The following applies: P450-Glo CYP3A4 enzyme assay, luciferin luminescence; series mostly up to 57.4 µM; activity change, negative = inhibition: at the top concentration. The essentials: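 P450-Glo CYP3A4 enzyme with proluciferin substrate preincubated 10 min with compound at room temperature, then NADPH regeneration 1 h. Luciferin detection reagent added for 20 min; luminescence recorded. Ketoconazole positive control.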
Sequence of Cytochrome P450 3A4 (Homo sapiens) (P08684 whole entry, looked up): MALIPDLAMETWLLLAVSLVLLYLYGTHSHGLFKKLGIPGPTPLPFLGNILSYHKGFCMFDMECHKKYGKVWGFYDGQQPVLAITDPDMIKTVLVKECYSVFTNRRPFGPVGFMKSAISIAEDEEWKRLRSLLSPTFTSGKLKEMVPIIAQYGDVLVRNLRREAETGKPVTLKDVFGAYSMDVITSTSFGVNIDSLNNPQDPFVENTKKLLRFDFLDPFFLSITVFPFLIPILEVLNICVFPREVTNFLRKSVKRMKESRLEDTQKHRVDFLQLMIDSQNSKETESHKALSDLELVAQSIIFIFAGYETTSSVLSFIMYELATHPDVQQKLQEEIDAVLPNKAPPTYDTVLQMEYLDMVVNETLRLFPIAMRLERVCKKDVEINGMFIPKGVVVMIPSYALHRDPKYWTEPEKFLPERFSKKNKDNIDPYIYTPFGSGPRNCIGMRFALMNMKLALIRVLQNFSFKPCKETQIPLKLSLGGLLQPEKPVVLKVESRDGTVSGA
On to `N[C@@H](COP(=O)(O)O)C(=O)O`, for which the “activity change, negative = inhibition” value was 22.2% [at 23.9 µM].

On to `CC(=O)Nc1nnc(S(N)(=O)=O)s1`, for which the “activity change, negative = inhibition” value is 25.4%.

For `CC(C(=O)O)c1ccc(CC2CCCC2=O)cc1` (stereo not drawn), the “activity change, negative = inhibition” value was 34%.

Take `CN(C)[C@@H]1C(=O)C(C(N)=O)=C(O)[C@@]2(O)C(=O)C3=C(O)c4c(O)ccc(Cl)c4[C@@H](O)[C@H]3C[C@@H]12`: the “activity change, negative = inhibition” value is -25.5%.

The target in the next assay is Cytochrome P450 2C9 (Homo sapiens) (UniProt P11712). Description: Cytochrome P450 family 2 subfamily C member 9 (CYP2C9) small molecule antagonists: luciferase biochemical (cell-free) qHTS assay (AID 1645842). Also: nearly all actives have a fitted effect of over 55% in size. Also: potency is read from the fitted curve at half-maximal effect. As to activity change, negative = inhibition: % is scaled to controls: 0 for no effect and ±100 for the full control effect. The note with it: P450-Glo CYP2C9 enzyme assay, luciferin luminescence; series mostly up to 57.4 µM; activity change, negative = inhibition: at the top concentration. The essentials: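 Luminescence, after 20 min with luciferin detection reagent, reflected CYP2C9 turnover during a 1 h NADPH-driven reaction at 37C. Enzyme-substrate mix contained 0.4% bovine serum albumin and was preincubated with compound 10 min at room temperature.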
Sequence of Cytochrome P450 2C9 (Homo sapiens) (P11712 whole entry, looked up): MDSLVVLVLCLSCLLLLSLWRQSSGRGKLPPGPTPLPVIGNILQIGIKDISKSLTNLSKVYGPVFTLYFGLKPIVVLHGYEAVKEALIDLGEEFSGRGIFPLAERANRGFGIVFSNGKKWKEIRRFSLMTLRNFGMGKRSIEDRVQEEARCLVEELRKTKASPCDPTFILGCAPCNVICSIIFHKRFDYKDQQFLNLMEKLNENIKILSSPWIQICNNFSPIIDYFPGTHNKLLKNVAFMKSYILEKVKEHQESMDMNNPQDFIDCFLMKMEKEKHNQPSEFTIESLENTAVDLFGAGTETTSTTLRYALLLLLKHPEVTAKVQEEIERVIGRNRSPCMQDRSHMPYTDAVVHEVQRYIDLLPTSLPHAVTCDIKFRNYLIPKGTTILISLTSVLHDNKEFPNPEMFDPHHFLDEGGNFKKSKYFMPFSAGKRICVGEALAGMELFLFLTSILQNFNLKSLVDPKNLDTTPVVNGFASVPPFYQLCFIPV
Take `O=C(O)CN(CCOCCOCCN(CC(=O)O)CC(=O)O)CC(=O)O`: the activity change, negative = inhibition is 9.82% [at 0.91 µM].

With `CCOC(=O)c1cnc2c(cnn2CC)c1NN=C(C)C`, the Potency is 13.8 µM (active).

For `O=C(CCCN1CCC(O)(c2cccc(C(F)(F)F)c2)CC1)c1ccc(F)cc1`, the Potency entry is “inactive”.

Regarding `N[C@@H](COP(=O)(O)O)C(=O)O`, the “activity change, negative = inhibition” value was 3.46% [at 23.9 µM].

As to `CC(C)(C)NCC(O)c1cc(O)cc(O)c1` (stereo not drawn), the “activity change, negative = inhibition” value was 0.91%.

Turning to `CC(=O)Nc1nnc(S(N)(=O)=O)s1`, the “activity change, negative = inhibition” value was 6.04%.

In the case of `Brc1c(NC2=NCCN2)ccc2nccnc12`, the “activity change, negative = inhibition” value is -1.05%.

In the case of `OC(CCN1CCCCC1)(c1ccccc1)C1CCCCC1` (stereo not drawn), the “activity change, negative = inhibition” value is 0.634%.

As for `NC(Cc1ccc(Cl)cc1)C(=O)O` (stereo not drawn), the activity change, negative = inhibition was 10.6% [at 0.91 µM].

Take `OCCN1CCN(CCCN2c3ccccc3C=Cc3ccccc32)CC1`: the “activity change, negative = inhibition” value is -0.326%.

Take `C[C@]12CCC(=O)C=C1CC[C@@H]1[C@@H]2CC[C@@]2(C)[C@H]1CC[C@]2(O)C(=O)CO`: the “activity change, negative = inhibition” value is -9.11%.

Turning to `CC(C(=O)O)c1ccc(CC2CCCC2=O)cc1` (stereo not drawn), the “activity change, negative = inhibition” value was 11.9%.

Turning to `COC(=O)[C@@H](N)Cc1ccc(O)c(O)c1`, the “activity change, negative = inhibition” value is -27.5%.

As for `c1cc(CN2CCCCC2)cc(OCCCNc2nc3ccccc3s2)c1`, the “activity change, negative = inhibition” value is -0.0333%.

With `CN(C)C/C=C(/c1ccc(Br)cc1)c1cccnc1`, the “activity change, negative = inhibition” value was 8.97%.

Turning to `COc1ccc2c(c1OC)C(=O)O[C@@H]2[C@H]1c2c(cc3c(c2OC)OCO3)CCN1C`, the Potency was 0.11 µM (active).

Regarding `Cc1scc2c1N(C(=O)CN1CCN(C)CC1)c1ccccc1NC2=O`, the “activity change, negative = inhibition” value is 9.6%.

On to `CC(=O)OCC1=C(C(=O)O)N2C(=O)[C@@H](NC(=O)Cc3cccs3)[C@H]2SC1`, for which the “activity change, negative = inhibition” value is -0.488%.

On to `O=C(O)CN(CCN(CC(=O)O)CC(=O)O)CCN(CC(=O)O)CC(=O)O`, for which the “activity change, negative = inhibition” value is 6.51% [at 23.9 µM].

On to `NC(=Nc1ccccc1)Nc1ccccc1`, for which the Potency result was “inactive”.

`CC1=NS(=O)(=O)c2cc(Cl)ccc2N1`: the “activity change, negative = inhibition” value was 8.01%.

Take `CN(C)C(=O)Oc1cccc([N+](C)(C)C)c1`: the “activity change, negative = inhibition” value is 7.48%.

Turning to `NC(=O)c1ncn([C@@H]2O[C@H](CO)[C@@H](O)[C@H]2O)c1O`, the “activity change, negative = inhibition” value is 1.87%.

As to `CCCOc1ccccc1-c1nc2n[nH]nc2c(=O)[nH]1`, the “activity change, negative = inhibition” value was 4.91%.

With `C[N+](C)(C)CCOC(N)=O`, the “activity change, negative = inhibition” value is 11.7%.

For the compound `CN1CCN(CC(=O)N2c3ccccc3C(=O)Nc3cccnc32)CC1`, the activity change, negative = inhibition is 3.44% [at 4.83 µM].

Turning to `NCCCNCCSP(=O)(O)O`, the activity change, negative = inhibition is 13.8% [at 11.5 µM].

As to `CN1CCN(C2=Nc3ccccc3Oc3ccc(Cl)cc32)CC1`, the “activity change, negative = inhibition” value was -21.9%.

On to `CCO/C([O-])=N/c1c[n+](N2CCOCC2)no1`, for which the “activity change, negative = inhibition” value was 12.8%.
